# Data: PubChem BioAssay
# “And” between values parts separate entries of the source, which are not always exact repeats. Identical values can stand only once. The source made the active and inactive calls. Rule as the data show it, unless noted: active = inhibition above about 80%; inactive = the rest.
# What was measured:
# [1] = viability loss with induced miR-34 in A549 – imaging, A549 dox-inducible miR-34, nuclei and caspase counts, primary screen (AID 1347080;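 active = compounds whose cell count with miR-34 switched on is under 0.7 times the count with it off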); conditions: A549 miR-34 inducible, Hoechst nuclei count, 48 h
# [2] = MELAS cybrid and Rieske KO viability enhancers – cell-based, MELAS cybrids, Rieske KO mouse fibroblasts, CellTiter-Glo, primary screen (AID 1508586;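 active = mean z-score across replicates of 1.96 or higher in either the MELAS or the Rieske mutant cell line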;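 also: z relative to plate mean and SD of compound and empty wells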); conditions: low glucose
# [3] = growth inhibition, single agent or in combination, cell-based, chromothripsis tumors, cisplatin or BGB combos (AID 1671449); conditions: LFS_MB_P medulloblastoma cells;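 also: cells exposed for 96 hours; 0% = vehicle DMSO and 100% = killing by high DMSO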
# [4] = growth inhibition, single agent and combos, cell-based, chromothripsis tumors, cisplatin or BGB combos (AID 1671450); conditions: HDN33 neuroblastoma cells, stronger effect = higher value;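 also: cells exposed to compound for four days; 0% = vehicle DMSO and 100% = cell killing by high DMSO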
# [5] = growth inhibition, single agents and combos, ICB984, cell-based, cisplatin or BGB combos, synergistic combos for chromothripsis tumors (AID 1671451; call rule not given here;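 also: cells exposed for 96 hours before readout; 0% = vehicle DMSO and 100% = killing by high DMSO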); conditions: ICB984 medulloblastoma cells, drug combinations, stronger effect = higher value
# [6] = growth inhibition, single agents and combos, LFS_MB_1R, cell-based, cisplatin or BGB combos, synergistic combos for chromothripsis tumors (AID 1671452); conditions: LFS_MB_1R medulloblastoma cells, stronger effect = higher value;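 also: cells exposed for 96 hours before readout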
# [7] = growth inhibition, single agents and combos, HTB85, cell-based, BGB or cisplatin IC20 combos, synergistic combos for chromothripsis tumors (AID 1671453); conditions: HTB85 osteosarcoma cells, drug combinations, stronger effect = higher value;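 also: cells exposed for 96 hours before readout; 0% = vehicle DMSO and 100% = high DMSO killing control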
# [8] = growth inhibition, single agents and combos, CRL2098, cell-based, BGB or cisplatin IC20 combos, synergistic combos for chromothripsis tumors (AID 1671454); conditions: CRL2098 osteosarcoma cells, drug combinations, stronger effect = higher value;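 also: cells exposed for 96 h before readout; 0% = vehicle DMSO and 100% = killing by high DMSO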
# [9] = growth inhibition, single agents and combos, HD-MB03, cell-based, BGB or cisplatin IC20 combos, synergistic combos for chromothripsis tumors (AID 1671455; in the data active = inhibition above about 83%;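 also: 0% = vehicle DMSO and 100% = high DMSO as cytotoxic control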); conditions: HD-MB03 medulloblastoma cells, stronger effect = higher value
# [10] = growth inhibition, single agents and combos, UWB1.289, cell-based, BGB or cisplatin combos, synergistic combos for chromothripsis tumors (AID 1671456); conditions: UWB1.289 ovarian carcinoma cells, stronger effect = higher value;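 also: cells exposed to compound for four days; 0% = vehicle DMSO and 100% = killing by high DMSO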
# [11] = growth inhibition, single agents and combos, LFS_MB_2R, cell-based, cisplatin combos, synergistic combos for chromothripsis tumors (AID 1671457); conditions: LFS_MB_2R medulloblastoma cells, stronger effect = higher value;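 also: cells exposed to compound for four days before readout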
# [12] = growth inhibition, MDA-MB-436, cell-based, BGB or cisplatin combos, synergistic combos for chromothripsis tumors (AID 1671458; call rule not given here;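 also: cells exposed for 96 hours; 0% = vehicle DMSO and 100% = killing by high DMSO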); conditions: MDA-MB-436 breast carcinoma growth inhibition, drug combinations, stronger effect = higher value
# [13] = UWB1.289_BRCA1 ovarian cancer growth, cell-based, BGB or cisplatin combinations (AID 1671459); conditions: UWB1.289 BRCA1 ovarian carcinoma, drug combinations, stronger effect = higher value
# [14] = drug combination toxicity in non-malignant astrocytes – cell-based, BGB or cisplatin IC20 combos, cytotoxicity control for chromothriptic childhood tumor combination screen (AID 1671460); conditions: Human astrocytes, viability inhibition, drug combinations, at 0.5 µM, stronger effect = higher value;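 also: cells exposed to compounds for 96 hours before viability readout; 0% = vehicle and 100% = killing control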
# [15] = BT084 cell growth, single and combined drugs, ICGC_MB145, cisplatin and BGB IC40 combos (AID 1671461); conditions: BT084 medulloblastoma cells, drug combinations, stronger effect = higher value;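 also: cells exposed to drugs for 96 hours; 0% = vehicle DMSO and 100% = high DMSO full killing control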
# [16] = RCMB18 cell growth, single agent and combined, cisplatin and BGB IC40 combos (AID 1671462); conditions: RCMB18 medulloblastoma cells, stronger effect = higher value;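 also: cells exposed to compound for four days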
# [17] = CRL1545 cell growth, single agent and combined, cisplatin and BGB IC20 combos (AID 1671464); conditions: CRL1545 osteosarcoma cells, stronger effect = higher value;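 also: cells exposed to compound for 96 hours before readout; 0% = vehicle DMSO and 100% = high DMSO killing control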
# [18] = compounds altering viability of human ES cells (AID 493140; call rule not given here;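 also: cells exposed to compounds for four days before counting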); conditions: human embryonic stem cell survival screen; stronger effect = higher value
# [19] = P. berghei load reduction in hepatocytes – cell-based, HepG2, luciferase luminescence, HepG2 viability, primary screen (AID 624349; in the data active = parasite load remaining mostly below about 12%, no sharp cut-off; inactive = mostly above about 10%;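 also: 100% = mean of DMSO negative control wells on the same plate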); conditions: P. berghei liver stage in HepG2, luciferase luminescence, concentration not given here; parasite load remaining: stronger effect = lower value; viability: measured here: HepG2 viability without parasites
# [20] = stronger effect = lower value, cell number ratio, induced over uninduced
# [21] = measured here: relative caspase fold change +Dox/-Dox
# [22] = measured here: total cells with miR-34 induction, stronger effect = lower value
# [23] = measured here: total cells without miR-34 induction
# [24] = MELAS cybrid survival, CellTiter-Glo 48 h, stronger effect = higher value
# [25] = Rieske KO mouse fibroblast survival, CellTiter-Glo 72 h
# [26] = measured here: combination with BGB IC40, at 0.05 µM
# [27] = measured here: with BGB IC20 combination, at 0.5 µM
# [28] = measured here: with cisplatin IC20 combination, at 0.5 µM
# [29] = measured here: combination with cisplatin, at 0.5 µM
# [30] = measured here: combination with cisplatin, at 5 µM
smiles,measurement,setting,value
Cc1cc(C#N)cc(C)c1Oc1nc(Nc2ccc(C#N)cc2)nc(N)c1Br,fold change,[1]; [20],0.85 (inactive)
same,fold change,[1]; [21],2.01
same,cell count,[1]; [22],3910
same,cell count,[1]; [23],4600
same,z-score,[2]; [24],0.252 (inactive)
same,z-score,[2]; [25],-0.21
same,inhibition,"[3]; at 0.5 µM, stronger effect = higher value",-6.54% (inactive)
same,inhibition,"[3]; measured here: combination with BGB IC20, at 0.005 µM",-10%
same,inhibition,"[3]; measured here: combination with BGB IC40, at 0.005 µM",-30.6%
same,inhibition,[3]; [26],-26%
same,inhibition,"[3]; measured here: combination with cisplatin, at 0.5 µM, stronger effect = higher value",-19.3%
same,inhibition,"[3]; measured here: combination with cisplatin, at 5 µM, stronger effect = higher value",-60.9%
same,inhibition,"[4]; BGB combo, at 5 µM",-14.1%
same,inhibition,[4]; at 0.5 µM,-5.11% (inactive)
same,inhibition,"[4]; cisplatin combo, at 5 µM",-9.1%
same,inhibition,[4]; [27],-9.33%
same,inhibition,[4]; [28],0.249%
same,inhibition,"[4]; single agent, at 5 µM",-3.14%
same,inhibition,"[5]; BGB IC20 combo, at 0.005 µM",-6.67%
same,inhibition,"[5]; BGB IC40 combo, at 0.005 µM",-12.8%
same,inhibition,"[5]; BGB IC40 combo, at 0.05 µM",-9.57%
same,inhibition,[5]; at 0.5 µM,-33.3% (inactive)
same,inhibition,"[5]; cisplatin combo, at 0.05 µM",-12.6%
same,inhibition,"[5]; cisplatin combo, at 0.5 µM",-45.3%
same,inhibition,"[5]; cisplatin combo, at 5 µM",-4.46%
same,inhibition,"[5]; measured here: 5 uM single agent, at 5 µM",-18.9%
same,inhibition,[6]; at 0.5 µM,-14.8% (inactive)
same,inhibition,[6]; [26],-38.9%
same,inhibition,[6]; [29],-11.1%
same,inhibition,[6]; [30],-7.4%
same,inhibition,[7]; at 0.5 µM,-2.4% (inactive)
same,inhibition,"[7]; measured here: with BGB IC20, at 0.5 µM",-12.9%
same,inhibition,"[7]; measured here: with BGB IC20, at 5 µM",-34.8%
same,inhibition,"[7]; measured here: with cisplatin IC20, at 0.5 µM",-9.12%
same,inhibition,"[7]; measured here: with cisplatin IC20, at 5 µM",-37.6%
same,inhibition,"[7]; single agent, at 5 µM",-5.74%
same,inhibition,[8]; at 0.5 µM,-46.8% (inactive)
same,inhibition,"[8]; measured here: combination with BGB at IC20, at 0.5 µM",-26.7%
same,inhibition,"[8]; measured here: combination with cisplatin at IC20, at 0.5 µM",-48.1%
same,inhibition,[9]; at 0.5 µM,-1.6% (inactive)
same,inhibition,"[9]; measured here: combo with BGB at IC20, at 0.5 µM",6.5%
same,inhibition,"[9]; measured here: combo with cisplatin at IC20, at 0.5 µM",-1.27%
same,inhibition,[10]; at 0.5 µM,1.48% (inactive)
same,inhibition,"[10]; measured here: inhibition with BGB combination, at 0.05 µM",-24.8%
same,inhibition,"[10]; measured here: inhibition with cisplatin combination, at 0.05 µM",0.893%
same,inhibition,[11]; at 0.5 µM,-10.7% (inactive)
same,inhibition,[11]; [29],-24.9%
same,inhibition,[11]; [30],-73.7%
same,inhibition,[12]; at 0.5 µM,-26.8% (inactive)
same,inhibition,"[12]; measured here: BGB combination, at 0.5 µM",-22.5%
same,inhibition,"[12]; measured here: BGB combination, at 5 µM",-28.6%
same,inhibition,"[12]; measured here: cisplatin combination, at 0.5 µM",-43.6%
same,inhibition,"[12]; measured here: cisplatin combination, at 5 µM",-39.5%
same,inhibition,"[13]; BGB combination, concentration series, at 5 µM",11.2%
same,inhibition,[13]; at 0.5 µM,1.32% (inactive)
same,inhibition,"[13]; cisplatin combination, concentration series, at 5 µM",2.3%
same,inhibition,[14],3.72% (inactive)
same,inhibition,[14]; measured here: combo with BGB IC20,14%
same,inhibition,[14]; measured here: combo with cisplatin IC20,-7.51%
same,inhibition,[15]; at 0.5 µM,-18% (inactive)
same,inhibition,"[15]; cisplatin combination, at 0.5 µM",-20.9%
same,inhibition,"[15]; cisplatin combination, at 5 µM",-30.7%
same,inhibition,"[15]; measured here: BGB IC40 combination 0.05 uM, at 0.05 µM",7.73%
same,inhibition,"[15]; single agent, at 5 µM",-20.3%
same,inhibition,[16]; at 0.5 µM,-32.5% (inactive)
same,inhibition,"[16]; cisplatin combo, at 5 µM",-24.1%
same,inhibition,"[16]; measured here: BGB IC40 combination, at 0.05 µM",-39.7%
same,inhibition,[16]; [29],-23%
same,inhibition,"[16]; single agent, at 5 µM",-29.9%
same,inhibition,[17]; at 0.5 µM,0.47% (inactive)
same,inhibition,[17]; [27],4.81%
same,inhibition,[17]; [28],-4%
same,inhibition,"[17]; single agent, at 0.05 µM",-33.2%
same,inhibition,"[17]; single agent, at 5 µM",12%
c1ccc(CNc2ncnc3nc[nH]c23)cc1,survival,[18],39 (inactive)
same,parasite load remaining,[19],31% (inactive) and 123% (inactive)
same,viability,[19],49.8% and 87.6%
same,fold change,[1]; [20],1.05 (inactive)
same,fold change,[1]; [21],1.32
same,cell count,[1]; [22],8060
same,cell count,[1]; [23],7640
same,z-score,[2]; [24],2.23 (active)
same,z-score,[2]; [25],0.15
